This note sets out measurements from the supplement of paper PMC12636033.

± gives the standard deviation of the averaged measurements. Whole data set: some 33,000 sequences, median “E-score (rank enrichment, -0.5 to 0.5)” near -0.0075, cut for the highest 2% near 0.23. The list comes from a sample in which the highest values are over-represented; it also holds similar and randomly drawn sequences.

The test system of the test is WT Max(13-93) synthetic (M65Nle). The test is described as follows: PBM 8-mer E-score (E-score (rank enrichment, -0.5 to 0.5)); higher = stronger preferential binding. How it is done: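 Protein binding microarray (universal PBM chip covering all 10-mers in fixed probe flanks) with chemically synthesized human Max(13-93) bHLH-LZ analogs (not full-length Max) bearing noncanonical residues (hArg, Tha, Aib, Nle at 65) and aromatic Cys staples. Read-out per 8-mer (and its reverse complement): E-score (rank-based enrichment, -0.5 to 0.5) and Z-score of median probe intensity.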
GTACTAAA: the “PBM 8-mer E-score” value came to 0.0526 ± 0.051.

For the sequence CATATTAA, the “PBM 8-mer E-score” value is 0.306 ± 0.014.

For AACACCGC, the “PBM 8-mer E-score” value was -0.0751 ± 0.024.

For the sequence ACATACAC, the “PBM 8-mer E-score” value was 0.139 ± 0.048.

Regarding CCGCACAA, the “PBM 8-mer E-score” value came out at -0.0967 ± 0.091.

As for AACGCAAA, the “PBM 8-mer E-score” value was -0.144 ± 0.021.

For the sequence ACATTGTA, the “PBM 8-mer E-score” value came out at 0.153 ± 0.06.

Regarding CCGTGGCC, the “PBM 8-mer E-score” value is -0.112 ± 0.013.

CCGTGTCG: the “PBM 8-mer E-score” value came out at -0.151 ± 0.011.

Regarding AATAAACC, the “PBM 8-mer E-score” value was 0.197 ± 0.028.

For the sequence CGTACACA, the “PBM 8-mer E-score” value was 0.15 ± 0.012.

For GATCATAA, the “PBM 8-mer E-score” value was 0.156 ± 0.094.

Take AGATGTGG: the “PBM 8-mer E-score” value is 0.0747 ± 0.083.

As to ATCATAAT, the “PBM 8-mer E-score” value was determined as 0.269 ± 0.033.

In the case of ACGTGGCT, the “PBM 8-mer E-score” value was determined as 0.286 ± 0.018.

For GCGCTCAC, the “PBM 8-mer E-score” value was -0.00351 ± 0.038.

As to GGACGTGA, the “PBM 8-mer E-score” value was -0.0819 ± 0.01.

For AACACATA, the “PBM 8-mer E-score” value turned out to be 0.263 ± 0.084.

Regarding AACGTGCG, the “PBM 8-mer E-score” value stood at 0.188 ± 0.037.

Take CAACTCGG: the “PBM 8-mer E-score” value is -0.13 ± 0.11.

Take TCTTGGAA: the “PBM 8-mer E-score” value was -0.078 ± 0.026.

In the case of GTAGAGAC, the “PBM 8-mer E-score” value turned out to be -0.0752 ± 0.086.

In the case of GTCATAAA, the “PBM 8-mer E-score” value was found to be 0.282 ± 0.021.

Regarding CCACGTAG, the “PBM 8-mer E-score” value was -0.0793 ± 0.044.

Regarding CGACGTGC, the “PBM 8-mer E-score” value came out at -0.0266 ± 0.031.

In the case of AGTAAAAA, the “PBM 8-mer E-score” value came to 0.207 ± 0.023.

For CTTACTCA, the “PBM 8-mer E-score” value is 0.0397 ± 0.06.

For CTTGGGAC, the “PBM 8-mer E-score” value was -0.183 ± 0.081.

Take ACACGACA: the “PBM 8-mer E-score” value was determined as 0.289 ± 0.1.

Consider ATACATGG, for which the “PBM 8-mer E-score” value came to 0.134 ± 0.045.

With ACGCGCGG, the “PBM 8-mer E-score” value was 0.118 ± 0.018.

On to CTGCATGA, for which the “PBM 8-mer E-score” value was -0.175 ± 0.057.

As to AGTACACA, the “PBM 8-mer E-score” value worked out at 0.163 ± 0.09.

Turning to AATGTATG, the “PBM 8-mer E-score” value was determined as 0.255 ± 0.086.

AAAAATAG: the “PBM 8-mer E-score” value is 0.102 ± 0.059.

AAGACTCT: the “PBM 8-mer E-score” value turned out to be 0.0105 ± 0.12.

In the case of TATATACA, the “PBM 8-mer E-score” value is 0.0403 ± 0.021.

With AATACCAT, the “PBM 8-mer E-score” value was found to be 0.239 ± 0.0086.

With ACCATGCG, the “PBM 8-mer E-score” value was found to be 0.243 ± 0.0064.

Regarding ACCATATG, the “PBM 8-mer E-score” value is 0.221 ± 0.0037.

For the sequence CAAGATAA, the “PBM 8-mer E-score” value worked out at 0.256 ± 0.014.

Turning to CTCAAACA, the “PBM 8-mer E-score” value was found to be 0.117 ± 0.014.

As for ACGCCTTA, the “PBM 8-mer E-score” value was -0.0494 ± 0.025.

Regarding ATTTTCGG, the “PBM 8-mer E-score” value stood at 0.129 ± 0.056.

TACGAGTA: the “PBM 8-mer E-score” value is 0.173 ± 0.023.

Regarding CCATATAA, the “PBM 8-mer E-score” value is 0.174 ± 0.02.

In the case of AAGCACGT, the “PBM 8-mer E-score” value came out at 0.367 ± 0.028.

For the sequence ACAACACC, the “PBM 8-mer E-score” value turned out to be 0.158 ± 0.0054.

As for AAACGTTC, the “PBM 8-mer E-score” value is 0.138 ± 0.043.

Consider CCTCAAAA, for which the “PBM 8-mer E-score” value stood at 0.192 ± 0.0034.

Regarding GGACTGCC, the “PBM 8-mer E-score” value is -0.0905 ± 0.19.

As to CCCACGCA, the “PBM 8-mer E-score” value was -0.00155 ± 0.1.

For the sequence ATCACACA, the “PBM 8-mer E-score” value was 0.266 ± 0.071.

Regarding ACGTGAGG, the “PBM 8-mer E-score” value is 0.1604 ± 0.0013.

On to AAGTCCGC, for which the “PBM 8-mer E-score” value was determined as -0.204 ± 0.041.

As to AACAGTTG, the “PBM 8-mer E-score” value came out at -0.0604 ± 0.064.

As to AACGCGTA, the “PBM 8-mer E-score” value is 0.0664 ± 0.023.

For the sequence AAGTGTAG, the “PBM 8-mer E-score” value is 0.111 ± 0.079.

AATCGATC: the “PBM 8-mer E-score” value is -0.232 ± 0.024.

For the sequence AAGGCATG, the “PBM 8-mer E-score” value was 0.207 ± 0.081.

Consider CCCCTCCC, for which the “PBM 8-mer E-score” value came out at 0.239 ± 0.16.

TCTTACCA: the “PBM 8-mer E-score” value is -0.0372 ± 0.041.

Consider ACATTATA, for which the “PBM 8-mer E-score” value is 0.158 ± 0.0021.

As for GACGACAA, the “PBM 8-mer E-score” value stood at 0.0432 ± 0.014.

Turning to TACAACAA, the “PBM 8-mer E-score” value turned out to be 0.245 ± 0.075.

For ATTAAGTC, the “PBM 8-mer E-score” value was 0.2923 ± 0.0026.

Regarding GTAAAATA, the “PBM 8-mer E-score” value was 0.0829 ± 0.0054.

Consider GCATGCGC, for which the “PBM 8-mer E-score” value was determined as 0.251 ± 0.056.

On to GATTATAA, for which the “PBM 8-mer E-score” value was 0.134 ± 0.066.

As to ATCATGTA, the “PBM 8-mer E-score” value was 0.169 ± 0.004.

Turning to AAACTATA, the “PBM 8-mer E-score” value is 0.144 ± 0.062.

As for CCGTTTAC, the “PBM 8-mer E-score” value turned out to be 0.0331 ± 0.077.

In the case of CGCACGCG, the “PBM 8-mer E-score” value came to 0.167 ± 0.051.

Take CCATCACC: the “PBM 8-mer E-score” value is 0.144 ± 0.01.

As for GCATAGTA, the “PBM 8-mer E-score” value amounted to 0.0884 ± 0.0015.

With GCATGTAC, the “PBM 8-mer E-score” value is 0.197 ± 0.093.

As for ACGCGCGC, the “PBM 8-mer E-score” value was 0.0593 ± 0.05.

On to ACTAGACT, for which the “PBM 8-mer E-score” value stood at 0.0207 ± 0.063.

Regarding CATAAAAA, the “PBM 8-mer E-score” value was 0.213 ± 0.085.

As to TAGTCCCA, the “PBM 8-mer E-score” value worked out at -0.054 ± 0.018.

Regarding ACATGTCC, the “PBM 8-mer E-score” value is 0.212 ± 0.03.

On to CCAGCCGA, for which the “PBM 8-mer E-score” value came out at -0.272 ± 0.029.

With AATGCACA, the “PBM 8-mer E-score” value is 0.128 ± 0.055.

Regarding AGTGTTTA, the “PBM 8-mer E-score” value turned out to be 0.0808 ± 0.099.

In the case of AATGCACT, the “PBM 8-mer E-score” value is 0.143 ± 0.027.

For the sequence AAGGCGAT, the “PBM 8-mer E-score” value is 0.0502 ± 0.11.

As to GTATAAGA, the “PBM 8-mer E-score” value was found to be 0.176 ± 0.037.
